# Laboratory results: ChEMBL document CHEMBL4513216, “Probing the Open Global Health Chemical Diversity Library for Multistage-Active Starting Points for Next-Generation Antimalarials” (ACS Infect Dis, 2020)
# In all, about 69,000 compounds went through this assay and about 8,600 (12%) showed an effect of 50% or more. The entries come from a sample that favours strong results as a whole.
# Tested on: Plasmodium berghei
# Assay: Screen against P. berghei liver stage (PbLuc), transformed with Luciferase, at 10uM
# Format: functional, HepG2
# Conditions: tested at 10 uM
row,SMILES,INHIBITION [%]
1,O=C(CN1CCS(=O)(=O)CC1)NC1CCCOc2ccccc21 (configuration not stated),63.6
2,O=C1COC2(CCN(C(=O)c3ccoc3)CC2)CN1Cc1ccccn1,-33.9
3,CN(CCC(N)=O)Cc1cc(Br)cs1,24
4,COc1ccc(OC)c(C2SCC(=O)Nc3n[nH]cc32)c1 (configuration not stated),70.6
5,Cc1noc(-c2ccc(N3CCN(Cc4nccn4C)CC3)nc2)n1,9
6,Cn1cc(C(=O)N2CCN(c3ncccn3)CC2)ccc1=O,28.8
7,O=C(CCn1cccn1)NCC(c1cccs1)N1CCCC1 (configuration not stated),66.9
8,Cc1ccccc1CNC(=O)c1ccccc1-n1cnc(CN)c1,33.7
9,O=C(CN1CCOc2ccccc2C1)NCc1cc2n(n1)CCCNC2,12.9
10,Cc1cccc(COC2COC3(CCN(Cc4ccoc4)CC3)C2)n1 (configuration not stated),11.4
11,CN(Cc1ccco1)C(=O)CN1CCCC1c1cccs1 (configuration not stated),62.3
12,CC(=O)N1CCCN(C(=O)NCc2cccnc2OC(C)C)CC1,-40.2
13,O[C@]1(c2ccccn2)CC[C@@H]2CN(Cc3cccc4ncccc34)C[C@@H]21,27.9
14,CCOCc1cc(CN2CCn3c(CO)nnc3C2)ccc1OC,-38.2
15,Cc1nc(C)n(CC2CCCN2c2ncnc3c2CCC3)n1 (configuration not stated),26.9
16,Cc1nc(CNC2CCc3nc(C(C)C)nn3C2)oc1C (configuration not stated),75.2
17,COc1cccc(-c2n[nH]c3c2CN(C(=O)c2cc(C)n(C)n2)CC3)c1,36.6
18,COCC1COCCC12CCN(S(=O)(=O)c1cccnc1)CC2 (configuration not stated),36.5
19,Cc1noc(C2CCC3(CCN(C(=O)c4ncccn4)CC3)O2)n1 (configuration not stated),-14.2
20,Fc1ccc(OCCCN2CCOC(Cn3cncn3)C2)cc1 (configuration not stated),19.4
21,CC(=O)NC[C@]1(O)CCN(C(=O)c2ccc(C)c(F)c2)C[C@H]1O,-7.79
22,Cn1nccc1C(=O)NCCN1CCC(O)(c2ccc(F)cc2)CC1,14.65
23,Fc1cccnc1Oc1cc(F)c(CN2CCCC2)c(F)c1,9.84
24,Cc1ccc(N2CC[C@@H]3[C@@H]2CCN3C(=O)Cc2cccs2)nn1,31.2

row,SMILES,INHIBITION [%]
1,Cc1ccc(C(=O)N2CCCCC2CN(C)C)cc1 (configuration not stated),21.8
2,N#CC1(C(=O)N2CCCN(c3nccs3)CC2)CCCCC1,11.45
3,Cc1c(C)n(Cc2ccncc2)c2nc3c(c(N)c12)CCCCCC3,77.6
4,CN1CCC(N(C)CCC(=O)N2CCC(Oc3ccc(Cl)cc3)CC2)C1 (configuration not stated),67.4
5,CCn1ccnc1CN1CCN(Cc2cc(C#N)ccc2F)CC1,35.9
6,CCN(Cc1ccc2c(c1)OCO2)c1ncc(S(N)(=O)=O)s1,27.5
7,Cc1noc(C)c1CN1CCC(c2ccnn2CCO)CC1,-43.5
8,O=C(C1CCOCC1)N1CCC(OCc2cccnc2)CC1,85.2
9,CCN(Cc1ccoc1)C(=O)NC1CCN(C(=O)OC(C)(C)C)C1 (configuration not stated),1.93
10,CCc1nc(CN2CCCC(N(C)CCn3cccn3)C2)no1 (configuration not stated),33.7
11,CC(C)N1CCc2c(c(COc3cncnc3)nn2CC2CC2)C1,2.4
12,CCOC(=O)N1CCC(NC(=O)c2cccc(C3CCCNC3)c2)CC1 (configuration not stated),9.72
13,CN(CC(O)C1CC1)C(=O)Nc1cc(F)cc(Br)c1 (configuration not stated),-54.5
14,CN(C)CCOCC1CN(Cc2ccoc2)Cc2nnn(C)c21 (configuration not stated),18.5
15,CN(C)CCOCC1CN(Cc2ccncc2)Cc2nnn(C)c21 (configuration not stated),3.58
16,c1cnc(-c2nc(CN3CCC(c4ccn[nH]4)CC3)cs2)nc1,12.8
17,Cc1ccc(OCC2CCCN(c3nc(CO)cs3)C2)cc1 (configuration not stated),34.4
18,CN1CC2(CCN(C(=O)c3ccc4c(=O)n(C)cnc4c3)C2)OC1=O (configuration not stated),88.2
19,O=C(NC1CCC1)[C@@H]1C[C@@H]2CCN(Cc3ccncc3)C[C@H]2O1,32.7
20,Cn1cc(-c2cc(C(F)(F)F)nn2CCC#N)cn1,20.1
21,Cc1[nH]c2ccc(CNc3cc(C(=O)NC(C)C)ccn3)cc2c1C,55.4
22,COc1ccc(-c2ccnc3nc(N4CCCC4)[nH]c(=O)c23)cc1OC,40
23,CN1C(=O)CCCC12CCCN(C(=O)c1cccc(C(F)(F)F)c1)C2 (configuration not stated),40.8
24,Cc1ccsc1CNC(=O)CCc1c(C)nc2cc(O)nn2c1C,40.2

row,SMILES,INHIBITION [%]
1,COc1ccc(CN2CCCN(C(=O)C(C)n3ccnc3)CC2)cc1 (configuration not stated),18.55
2,c1cc(CNCc2ccnc(N3CCOCC3)c2)c2c(c1)OCCO2,9.48
3,COc1ccc(S(=O)(=O)NCC(N)c2ccccc2)c(C)c1 (configuration not stated),24.8
4,Cc1nnc(CN(C)CC2CCCN2c2cccnn2)o1 (configuration not stated),19.5
5,CS(=O)(=O)c1ccc(C(=O)N2CCCC(n3ccnc3)C2)cc1 (configuration not stated),-9.76
6,Cc1cnn(CC2CCCCN2C(=O)c2ccc3nncn3c2)c1 (configuration not stated),35.9
7,CCOCCN1Cc2cnn(C)c2C(COCC)C1 (configuration not stated),42.7
8,C1CC(N2Cc3nnn(CC4CC4)c3C(COCC3CC3)C2)C1 (configuration not stated),67.3
9,CCCc1nn(Cc2csc(CC)n2)c(=O)o1,61
10,Cc1cnc(N2CC[C@@H](N3CCOCC3)[C@@H]2Cc2ccncc2)nc1,33.4
11,CCC(=O)N1CCC2(COCc3cnc(N4CCOCC4)nc32)C1 (configuration not stated),57.9
12,NC(=O)c1cc2c(nc1-c1ccoc1)CCC2,30.3
13,CN(Cc1csc(-c2cccs2)n1)C(=O)CCn1ccccc1=O,-33
14,CCOC(=O)CNC(=O)NCc1cccn1Cc1ccccc1,40.8
15,Cn1ncc(N2CCC(CNC3CC(C)(C)CC(C)(C)C3)C2)cc1=O (configuration not stated),72.3
16,CCCOc1ccc(Cl)cc1NC(=O)NCCC(=O)N(C)C,-5.32
17,Cc1noc(-c2ccc(N(C)Cc3ccncc3C)nc2)n1,-3.58
18,CN(C)CCNC(=O)C1Cc2nc(-c3ccccc3)sc2N1CC1CC1 (configuration not stated),24.3
19,CO[C@@H]1c2ccccc2C2(CCN(C(=O)CNS(C)(=O)=O)CC2)[C@H]1O,-6.61
20,CCC[C@@H]1CN(C(=O)c2cc3ccccc3cc2O)C[C@H]1N(C)C,51.5
21,Cc1cc(-n2nc(C3CC3)nc2-c2csnn2)ccn1,19.5
22,Cc1cccc(C(=O)N2C[C@H](NS(C)(=O)=O)[C@@H]3OCCC[C@@H]32)n1,31.1
23,COc1ccc(CN(C)c2nc3c(cnn3C)c(=O)[nH]2)c(OC)c1,73.8
24,CC(=O)N1CCCC1(C(=O)N1CCCC1)c1cnccn1 (configuration not stated),6.35
